The full data set covers some 8,800 targets. This sample favours those with a hit. About 0.5% of all pairs of compound and target were hits.
What was measured:
Experiment in all cases: log2 fold change, soluble protein after heating vs DMSO (PISA); higher = thermal stabilisation; K562 lysate, 10 uM; active = over 0.2 and 3.5 SD of the protein, either way, in both replicates (recomputed)
[1] = compound: C#Cc1cccc(Nc2ncnc3cc(OCCOC)c(OCCOC)cc23)c1 [erlotinib]
How it was run: (§1)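 The values are log-two fold changes in thermal stability compared with solvent controls and come from duplicates. They were obtained by TMTpro 16plex LC-MS/MS, with channel sums equalised, on the supernatant after 21,000xg for 90 min. That supernatant came from crude K562 extract at 1 mg/mL protein treated with 10 μM compound for 30 min, heated for 3 min across 48°C-58°C, pooled and brought to 0.5% NP-40 at 4°C.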

[2] = compound: C/C(=N\NC(=O)C1=CC(=CC=C1)S(=O)(=O)N2CCOCC2)/C3=C(C=CC(=C3)Cl)O
How it was run: as §1

[3] = compound: C1=CC(=CC=C1C2=NC3=C(N2)C=C(C=C3)C(=O)N)OC4=CC=C(C=C4)Cl
How it was run: as §1

[4] = compound: C1=CC2=C(C=CC(=C2)/C=C\3/C(=O)NC(=NCC4=CC=CS4)S3)N=C1
How it was run: as §1

[5] = compound: C1=CC2=NC=CN=C2C=C1/C=C/3\C(=O)NC(=O)S3
How it was run: as §1

[6] = compound: C1=CC=C(C=C1)C2=NC(=C(N2)C3=CC=NC=C3)C4=CC(=C(C=C4)Cl)O
How it was run: as §1

[7] = compound: C1=CC=C2C(=C1)C3=NNC4=CC=CC(=C43)C2=O
How it was run: as §1

[8] = compound: C1CCN(C1)C(=O)NC2=CC=CC(=C2)NC3=NC=C(C(=N3)NCCC4=CN=CN4)Br
How it was run: as §1

[9] = compound: C1CN(CCC1(CC2=CC=C(C=C2)Cl)N)C3=NC=NC4=C3C=CN4
How it was run: as §1

[10] = compound: C1COCCN1CCN2C3=CC=CC=C3N=C2NC(=O)C4=CC(=CC=C4)[N+](=O)[O-] [IRAK-1-4 Inhibitor I]
How it was run: as §1

UniProt Q9Y448, sequence (Q9Y448 whole entry, looked up): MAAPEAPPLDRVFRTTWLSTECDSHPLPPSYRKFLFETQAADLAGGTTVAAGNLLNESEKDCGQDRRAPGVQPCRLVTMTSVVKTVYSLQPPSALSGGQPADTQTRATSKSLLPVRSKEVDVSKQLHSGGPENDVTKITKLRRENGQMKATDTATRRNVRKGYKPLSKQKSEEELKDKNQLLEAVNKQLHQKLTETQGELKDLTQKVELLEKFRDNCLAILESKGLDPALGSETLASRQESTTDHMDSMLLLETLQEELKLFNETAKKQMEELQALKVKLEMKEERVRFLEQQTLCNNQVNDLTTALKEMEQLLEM
UniProt P07948, sequence (P07948 whole entry, looked up): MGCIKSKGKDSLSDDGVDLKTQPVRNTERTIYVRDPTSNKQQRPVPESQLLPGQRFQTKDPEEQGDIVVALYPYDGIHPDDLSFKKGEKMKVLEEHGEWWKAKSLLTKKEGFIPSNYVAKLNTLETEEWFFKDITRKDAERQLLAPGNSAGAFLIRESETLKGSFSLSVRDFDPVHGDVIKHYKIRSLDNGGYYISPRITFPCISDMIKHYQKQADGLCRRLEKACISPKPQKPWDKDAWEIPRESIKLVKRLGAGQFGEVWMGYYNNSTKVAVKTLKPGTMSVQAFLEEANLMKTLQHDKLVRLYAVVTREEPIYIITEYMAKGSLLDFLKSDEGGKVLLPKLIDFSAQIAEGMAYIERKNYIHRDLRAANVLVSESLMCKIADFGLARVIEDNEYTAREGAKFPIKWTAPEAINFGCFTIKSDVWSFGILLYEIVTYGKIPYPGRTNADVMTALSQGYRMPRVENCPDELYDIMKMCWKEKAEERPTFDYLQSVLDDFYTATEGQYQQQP
UniProt P11279, sequence (P11279 whole entry, looked up): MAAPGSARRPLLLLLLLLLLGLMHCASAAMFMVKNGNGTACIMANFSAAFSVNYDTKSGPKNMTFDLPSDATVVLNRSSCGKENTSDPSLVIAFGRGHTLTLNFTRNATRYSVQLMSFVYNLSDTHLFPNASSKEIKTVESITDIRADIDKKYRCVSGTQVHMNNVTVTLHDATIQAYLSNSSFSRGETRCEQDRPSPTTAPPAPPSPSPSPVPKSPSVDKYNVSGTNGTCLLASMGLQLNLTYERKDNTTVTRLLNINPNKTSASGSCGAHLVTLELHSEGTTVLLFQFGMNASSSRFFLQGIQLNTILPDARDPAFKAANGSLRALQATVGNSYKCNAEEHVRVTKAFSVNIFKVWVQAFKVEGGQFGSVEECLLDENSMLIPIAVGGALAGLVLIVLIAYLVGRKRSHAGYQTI
UniProt Q8NHP6, sequence (Q8NHP6 whole entry, looked up): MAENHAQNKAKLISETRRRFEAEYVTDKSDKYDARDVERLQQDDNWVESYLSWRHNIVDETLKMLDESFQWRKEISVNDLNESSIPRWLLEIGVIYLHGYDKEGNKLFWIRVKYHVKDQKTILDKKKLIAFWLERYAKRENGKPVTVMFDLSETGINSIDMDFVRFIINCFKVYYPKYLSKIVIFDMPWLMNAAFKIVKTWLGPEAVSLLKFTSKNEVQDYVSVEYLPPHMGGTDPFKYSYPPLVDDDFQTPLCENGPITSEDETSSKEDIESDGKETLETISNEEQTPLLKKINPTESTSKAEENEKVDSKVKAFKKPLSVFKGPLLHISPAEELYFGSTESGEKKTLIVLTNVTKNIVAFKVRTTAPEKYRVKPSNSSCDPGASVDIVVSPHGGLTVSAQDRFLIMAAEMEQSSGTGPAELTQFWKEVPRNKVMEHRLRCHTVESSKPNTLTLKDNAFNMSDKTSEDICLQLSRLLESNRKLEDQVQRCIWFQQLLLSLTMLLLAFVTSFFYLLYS
UniProt P40692, sequence (P40692 whole entry, looked up): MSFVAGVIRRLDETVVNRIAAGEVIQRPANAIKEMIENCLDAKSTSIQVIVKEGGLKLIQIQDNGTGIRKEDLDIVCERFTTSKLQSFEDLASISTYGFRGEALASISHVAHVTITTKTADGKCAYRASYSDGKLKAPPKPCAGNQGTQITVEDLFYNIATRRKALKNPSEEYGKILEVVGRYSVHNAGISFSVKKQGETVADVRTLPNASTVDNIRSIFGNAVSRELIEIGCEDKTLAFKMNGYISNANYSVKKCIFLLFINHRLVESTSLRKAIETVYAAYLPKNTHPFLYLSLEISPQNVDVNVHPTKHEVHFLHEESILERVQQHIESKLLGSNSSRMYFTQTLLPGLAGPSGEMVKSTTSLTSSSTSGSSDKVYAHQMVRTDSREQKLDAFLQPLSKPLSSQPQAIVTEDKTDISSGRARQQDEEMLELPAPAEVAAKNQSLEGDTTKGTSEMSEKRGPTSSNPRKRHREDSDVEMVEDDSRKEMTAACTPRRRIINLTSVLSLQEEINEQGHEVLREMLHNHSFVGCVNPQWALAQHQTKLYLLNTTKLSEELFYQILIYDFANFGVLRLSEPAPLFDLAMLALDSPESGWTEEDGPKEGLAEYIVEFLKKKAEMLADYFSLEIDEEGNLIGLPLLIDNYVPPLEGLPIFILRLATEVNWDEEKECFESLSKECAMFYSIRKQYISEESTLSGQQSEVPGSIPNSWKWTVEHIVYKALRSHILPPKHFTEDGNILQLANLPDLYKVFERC
UniProt Q15013, sequence (Q15013 whole entry, looked up): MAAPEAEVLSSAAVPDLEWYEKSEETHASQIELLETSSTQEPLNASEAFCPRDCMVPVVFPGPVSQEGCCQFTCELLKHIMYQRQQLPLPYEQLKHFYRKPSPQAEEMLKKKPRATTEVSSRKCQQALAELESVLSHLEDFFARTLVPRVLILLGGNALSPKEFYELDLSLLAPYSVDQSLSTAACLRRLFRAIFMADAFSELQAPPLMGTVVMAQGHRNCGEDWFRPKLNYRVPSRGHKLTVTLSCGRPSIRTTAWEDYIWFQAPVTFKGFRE
UniProt Q7Z3U7, sequence (Q7Z3U7 whole entry, looked up): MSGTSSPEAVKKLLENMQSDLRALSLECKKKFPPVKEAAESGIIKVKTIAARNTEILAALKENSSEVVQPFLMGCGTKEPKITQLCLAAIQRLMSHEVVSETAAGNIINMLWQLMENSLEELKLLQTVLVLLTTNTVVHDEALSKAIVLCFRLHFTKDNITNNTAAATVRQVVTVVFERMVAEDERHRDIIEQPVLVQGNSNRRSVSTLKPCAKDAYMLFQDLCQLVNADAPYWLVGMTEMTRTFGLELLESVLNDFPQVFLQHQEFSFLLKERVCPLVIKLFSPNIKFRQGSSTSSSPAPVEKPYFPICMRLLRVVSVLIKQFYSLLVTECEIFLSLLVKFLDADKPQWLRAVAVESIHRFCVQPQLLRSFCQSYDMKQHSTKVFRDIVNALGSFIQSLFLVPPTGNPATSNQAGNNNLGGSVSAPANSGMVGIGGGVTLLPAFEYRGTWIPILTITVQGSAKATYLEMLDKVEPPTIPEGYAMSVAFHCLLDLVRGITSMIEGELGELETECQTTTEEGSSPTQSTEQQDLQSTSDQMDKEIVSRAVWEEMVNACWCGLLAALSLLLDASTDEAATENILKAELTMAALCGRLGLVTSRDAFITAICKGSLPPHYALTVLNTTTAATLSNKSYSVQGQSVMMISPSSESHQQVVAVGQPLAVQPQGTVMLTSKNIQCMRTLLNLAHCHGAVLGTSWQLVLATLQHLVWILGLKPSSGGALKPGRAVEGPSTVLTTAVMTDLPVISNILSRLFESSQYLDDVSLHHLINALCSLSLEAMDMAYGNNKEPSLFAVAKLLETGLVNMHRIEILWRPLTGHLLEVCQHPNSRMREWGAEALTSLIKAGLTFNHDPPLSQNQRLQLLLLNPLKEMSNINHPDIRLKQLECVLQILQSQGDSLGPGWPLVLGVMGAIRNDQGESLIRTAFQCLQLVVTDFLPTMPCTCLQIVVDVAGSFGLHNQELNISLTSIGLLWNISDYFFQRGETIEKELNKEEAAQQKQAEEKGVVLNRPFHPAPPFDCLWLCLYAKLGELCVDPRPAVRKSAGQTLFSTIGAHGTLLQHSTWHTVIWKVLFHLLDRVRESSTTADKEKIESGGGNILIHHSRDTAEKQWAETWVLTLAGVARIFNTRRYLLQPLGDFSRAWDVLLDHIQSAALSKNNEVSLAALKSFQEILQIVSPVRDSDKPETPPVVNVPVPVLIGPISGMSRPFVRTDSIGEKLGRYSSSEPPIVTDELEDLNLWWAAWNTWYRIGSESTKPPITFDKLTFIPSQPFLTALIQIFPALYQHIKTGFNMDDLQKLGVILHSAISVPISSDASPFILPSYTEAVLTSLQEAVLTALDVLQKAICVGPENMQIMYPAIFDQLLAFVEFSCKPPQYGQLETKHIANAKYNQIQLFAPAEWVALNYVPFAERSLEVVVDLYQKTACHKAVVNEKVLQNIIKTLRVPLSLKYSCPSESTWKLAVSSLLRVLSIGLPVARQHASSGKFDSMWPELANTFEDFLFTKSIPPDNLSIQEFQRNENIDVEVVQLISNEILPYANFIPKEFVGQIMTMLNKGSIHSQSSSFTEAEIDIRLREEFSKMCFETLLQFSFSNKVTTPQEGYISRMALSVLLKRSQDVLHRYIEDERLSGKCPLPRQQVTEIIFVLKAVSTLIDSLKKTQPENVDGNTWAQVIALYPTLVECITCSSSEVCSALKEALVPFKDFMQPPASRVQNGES
UniProt Q13601, sequence (Q13601 whole entry, looked up): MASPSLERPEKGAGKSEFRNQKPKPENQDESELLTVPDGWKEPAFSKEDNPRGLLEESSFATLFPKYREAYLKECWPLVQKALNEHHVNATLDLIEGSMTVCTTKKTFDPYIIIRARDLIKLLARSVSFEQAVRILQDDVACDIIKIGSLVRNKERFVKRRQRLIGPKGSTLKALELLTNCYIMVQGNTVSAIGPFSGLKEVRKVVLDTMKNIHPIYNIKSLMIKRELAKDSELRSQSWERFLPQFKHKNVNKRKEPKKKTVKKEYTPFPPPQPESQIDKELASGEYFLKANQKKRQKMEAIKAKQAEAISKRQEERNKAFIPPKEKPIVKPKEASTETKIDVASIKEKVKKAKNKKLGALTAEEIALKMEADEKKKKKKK

Target | log2 fold change [1] | log2 fold change [2] | log2 fold change [3] | log2 fold change [4] | log2 fold change [5] | log2 fold change [6] | log2 fold change [7] | log2 fold change [8] | log2 fold change [9] | log2 fold change [10]
MARK3 (UniProt P27448) | 0.089 (inactive) | -0.074 (inactive) | -0.007 (inactive) | 0.07 (inactive) | -0.051 (inactive) | 0.016 (inactive) | -0.218 (inactive) | -0.213 (inactive) | -0.023 (inactive) | -0.035 (inactive)
MRPL10 isoform 2 (UniProt Q7Z7H8) | -0.032 (inactive) | 0 (inactive) | 0.043 (inactive) | 0.022 (inactive) | -0.141 (inactive) | -0.002 (inactive) | -0.016 (inactive) | -0.062 (inactive) | 0.015 (inactive) | 0.014 (inactive)
MARK1 (UniProt Q9P0L2) | 0.105 (inactive) | 0.006 (inactive) | -0.018 (inactive) | 0.029 (inactive) | -0.01 (inactive) | -0.001 (inactive) | -0.26 (inactive) | -0.255 (inactive) | -0.111 (inactive) | -0.045 (inactive)
LAMP1 (UniProt P11279) | 0.024 (inactive) | 0.012 (inactive) | 0.021 (inactive) | -0.009 (inactive) | 0.012 (inactive) | 0.006 (inactive) | -0.006 (inactive) | -0.023 (inactive) | 0.038 (inactive) | 0.091 (inactive)
MECR (UniProt Q9BV79) | -0.019 (inactive) | 0.027 (inactive) | -0.005 (inactive) | -0.028 (inactive) | 0.012 (inactive) | -0.038 (inactive) | -0.035 (inactive) | -0.053 (inactive) | 0.079 (inactive) | 0.025 (inactive)
KIF4B (UniProt Q2VIQ3) | -0.018 (inactive) | -0.035 (inactive) | -0.017 (inactive) | 0.032 (inactive) | -0.005 (inactive) | 0.034 (inactive) | 0.004 (inactive) | -0.003 (inactive) | -0.027 (inactive) | -0.061 (inactive)
LYN (UniProt P07948) | 0.054 (inactive) | -0.047 (inactive) | 0.026 (inactive) | -0.011 (inactive) | -0.07 (inactive) | -0.022 (inactive) | 0.025 (inactive) | 0.07 (inactive) | -0.042 (inactive) | 0.487 (inactive)
MCMBP (UniProt Q9BTE3) | 0.038 (inactive) | 0.069 (inactive) | 0.024 (inactive) | 0.063 (inactive) | 0.01 (inactive) | -0.017 (inactive) | 0.001 (inactive) | -0.023 (inactive) | 0.072 (inactive) | 0 (inactive)
KIF11 (UniProt P52732) | -0.014 (inactive) | 0.012 (inactive) | -0.016 (inactive) | -0.004 (inactive) | -0.004 (inactive) | -0.004 (inactive) | -0.023 (inactive) | -0.005 (inactive) | -0.013 (inactive) | -0.033 (inactive)
MAD2L1BP isoform 3 (UniProt Q15013) | 0.067 (inactive) | -0.081 (inactive) | 0.002 (inactive) | 0.078 (inactive) | -0.015 (inactive) | 0.005 (inactive) | 0.063 (inactive) | -0.029 (inactive) | 0.263 (active) | -0.002 (inactive)
LETM1 (UniProt O95202) | -0.012 (inactive) | 0.061 (inactive) | -0.157 (inactive) | 0.012 (inactive) | 0.014 (inactive) | 0.01 (inactive) | 0.044 (inactive) | -0.006 (inactive) | 0.02 (inactive) | -0.013 (inactive)
MED17 (UniProt Q9NVC6) | -0.017 (inactive) | 0.062 (inactive) | 0.019 (inactive) | 0.065 (inactive) | -0.017 (inactive) | 0.014 (inactive) | -0.055 (inactive) | -0.007 (inactive) | -0.03 (inactive) | -0.012 (inactive)
MBTPS1 (UniProt Q14703) | 0.033 (inactive) | -0.022 (inactive) | -0.044 (inactive) | -0.009 (inactive) | -0.053 (inactive) | 0.029 (inactive) | -0.014 (inactive) | -0.029 (inactive) | 0.131 (inactive) | -0.026 (inactive)
LTN1 isoform 3 (UniProt O94822) | 0.028 (inactive) | 0.021 (inactive) | -0.065 (inactive) | -0.005 (inactive) | 0.003 (inactive) | -0.022 (inactive) | -0.045 (inactive) | -0.019 (inactive) | 0.023 (inactive) | 0.006 (inactive)
MPP5 (UniProt Q8N3R9) | 0.039 (inactive) | -0.009 (inactive) | 0.027 (inactive) | -0.016 (inactive) | 0.038 (inactive) | 0.01 (inactive) | -0.038 (inactive) | -0.028 (inactive) | -0.013 (inactive) | 0.085 (inactive)
MON2 isoform 5 (UniProt Q7Z3U7) | 0.031 (inactive) | -0.031 (inactive) | -0.018 (inactive) | 0.019 (inactive) | 0.001 (inactive) | -0.016 (inactive) | -0.021 (inactive) | 0.012 (inactive) | 0.04 (inactive) | 0.009 (inactive)
MAPK9 (UniProt P45984) | -0.001 (inactive) | 0.017 (inactive) | -0.018 (inactive) | -0.015 (inactive) | 0.014 (inactive) | 0.068 (inactive) | 0.393 (active) | 0.061 (inactive) | -0.032 (inactive) | -0.014 (inactive)
KLHL36 (UniProt Q8N4N3) | -0.047 (inactive) | -0.001 (inactive) | 0.06 (inactive) | -0.112 (inactive) | -0.313 (active) | -0.041 (inactive) | 0.013 (inactive) | -0.009 (inactive) | 0.084 (inactive) | 0.011 (inactive)
L3HYPDH (UniProt Q96EM0) | -0.004 (inactive) | 0.057 (inactive) | 0.028 (inactive) | -0.027 (inactive) | 0.033 (inactive) | -0.03 (inactive) | -0.048 (inactive) | 0 (inactive) | 0.038 (inactive) | 0.029 (inactive)
LAS1L (UniProt Q9Y4W2) | 0.053 (inactive) | -0.011 (inactive) | -0.003 (inactive) | -0.018 (inactive) | 0.022 (inactive) | 0.007 (inactive) | 0.028 (inactive) | -0.004 (inactive) | -0.027 (inactive) | -0.002 (inactive)
MOSPD2 (UniProt Q8NHP6) | -0.049 (inactive) | 0.152 (inactive) | 0 (inactive) | 0.072 (inactive) | 0.027 (inactive) | -0.015 (inactive) | 0.157 (inactive) | -0.062 (inactive) | -0.023 (inactive) | 0.057 (inactive)
KRR1 (UniProt Q13601) | 0.016 (inactive) | -0.232 (inactive) | -0.007 (inactive) | -0.019 (inactive) | 0.009 (inactive) | -0.01 (inactive) | 0.045 (inactive) | -0.032 (inactive) | 0.06 (inactive) | -0.069 (inactive)
MRPL35 (UniProt Q9NZE8) | -0.005 (inactive) | -0.237 (inactive) | -0.025 (inactive) | 0.296 (active) | 0.012 (inactive) | -0.011 (inactive) | -0.133 (inactive) | – | – | -0.041 (inactive)
MLH1 (UniProt P40692) | 0.018 (inactive) | 0.021 (inactive) | -0.011 (inactive) | 0.012 (inactive) | -0.079 (inactive) | 0.025 (inactive) | -0.019 (inactive) | -0.037 (inactive) | 0.015 (inactive) | -0.002 (inactive)
KNL1 (UniProt Q8NG31) | -0.005 (inactive) | -0.015 (inactive) | 0.002 (inactive) | 0 (inactive) | -0.017 (inactive) | 0.019 (inactive) | -0.015 (inactive) | 0.006 (inactive) | -0.007 (inactive) | 0.002 (inactive)
LYAR (UniProt Q9NX58) | -0.007 (inactive) | -0.004 (inactive) | 0 (inactive) | -0.007 (inactive) | -0.011 (inactive) | 0.046 (inactive) | 0.018 (inactive) | 0.007 (inactive) | -0.003 (inactive) | -0.018 (inactive)
KNSTRN (UniProt Q9Y448) | -0.007 (inactive) | -0.003 (inactive) | -0.018 (inactive) | 0.006 (inactive) | -0.018 (inactive) | 0.015 (inactive) | 0.012 (inactive) | 0.036 (inactive) | -0.061 (inactive) | -0.039 (inactive)

Reference: the supplement of paper PMC10849652
